# In PubChem BioAssay:
# A number with no mark means an inactive call. A call without a number means that no potency is given here. For some assays here: Potency and affinity values are given separately. The source made the active and inactive calls. Unless noted, no rule for the calls is given here.
# Key:
# [1] = antimalarial activity against Dd2 strain (AID 2302;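 active = growth inhibition above 50% at the single 2 µM test dose, taken to imply half-maximal potency below 2 µM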); conditions: P. falciparum Dd2 in RBCs, LDH growth readout, 72 h; at 2 µM; stronger effect = higher value
# [2] = HepG2 cytotoxicity, primary screen, cytotoxicity control for P. falciparum antimalarial project, cell-based, ATP luminescence (AID 2303;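 active = inhibition above 50%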); conditions: HepG2 viability, 24-48 h, at 10 µM, stronger effect = higher value
# [3] = target: L-lactate dehydrogenase (Plasmodium falciparum (isolate CDC / Honduras)) (UniProt Q27743); assay: PfLDH activity inhibition – cell lysate, 3D7 strain, counter-screen for P. falciparum growth inhibition project (AID 2304); conditions: P. falciparum 3D7 crude extract, LDH APAD/NBT absorbance; at 2 µM; stronger effect = higher value
# Chain of L-lactate dehydrogenase (Plasmodium falciparum (isolate CDC / Honduras)) (Q27743 whole entry, looked up): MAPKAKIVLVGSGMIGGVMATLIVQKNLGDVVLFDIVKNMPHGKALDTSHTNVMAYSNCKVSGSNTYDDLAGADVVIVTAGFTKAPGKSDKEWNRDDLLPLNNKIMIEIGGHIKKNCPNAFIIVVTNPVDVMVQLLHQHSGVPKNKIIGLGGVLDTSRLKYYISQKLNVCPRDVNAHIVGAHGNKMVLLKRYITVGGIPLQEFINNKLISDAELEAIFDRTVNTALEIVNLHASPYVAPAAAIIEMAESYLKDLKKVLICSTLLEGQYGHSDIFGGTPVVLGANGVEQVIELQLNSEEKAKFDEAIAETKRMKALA
# [4] = inhibition of 3D7 malaria parasite growth – strain 3D7 (AID 2306); conditions: P. falciparum 3D7 erythrocytic growth, LDH absorbance, 72 h; at 2 µM; stronger effect = higher value
# [5] = target: Calcium-dependent protein kinase 1 (Plasmodium falciparum (isolate 3D7)) (UniProt P62344); assay: PfCDPK1 kinase inhibitors, biochemical, TCAMS library (AID 1159585; cut-off not given, nearly all actives have IC50 up to about 0.98 µM;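 also: inhibitors leave more ATP so luminescence rises with inhibition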); conditions: recombinant PfCDPK1, Kinase-Glo ATP depletion luminescence
# Chain of Calcium-dependent protein kinase 1 (Plasmodium falciparum (isolate 3D7)) (P62344 whole entry, looked up): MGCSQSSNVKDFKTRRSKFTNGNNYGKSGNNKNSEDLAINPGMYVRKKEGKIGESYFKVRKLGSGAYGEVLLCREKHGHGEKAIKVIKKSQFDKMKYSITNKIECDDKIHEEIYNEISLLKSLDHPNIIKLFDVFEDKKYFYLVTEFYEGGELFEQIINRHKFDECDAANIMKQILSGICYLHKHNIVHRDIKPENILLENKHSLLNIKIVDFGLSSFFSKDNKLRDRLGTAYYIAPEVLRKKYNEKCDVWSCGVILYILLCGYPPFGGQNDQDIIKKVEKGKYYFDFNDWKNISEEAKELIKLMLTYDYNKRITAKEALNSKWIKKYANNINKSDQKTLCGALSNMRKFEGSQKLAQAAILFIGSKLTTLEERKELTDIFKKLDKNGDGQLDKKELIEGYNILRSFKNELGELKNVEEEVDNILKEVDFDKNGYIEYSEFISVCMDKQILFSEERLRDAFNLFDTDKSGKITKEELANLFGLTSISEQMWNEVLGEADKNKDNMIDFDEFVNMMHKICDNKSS
# [6] = target: Plasmodium falciparum protein kinase 6 (PK6, PF3D7_1337100) (UniProt Q8IDW1); assay: PfPK6 kinase inhibitors, biochemical, TCAMS library (AID 1159586); conditions: recombinant PfPK6, Kinase-Glo ATP depletion luminescence
# Chain of Plasmodium falciparum protein kinase 6 (PK6, PF3D7_1337100) (Q8IDW1 1-305): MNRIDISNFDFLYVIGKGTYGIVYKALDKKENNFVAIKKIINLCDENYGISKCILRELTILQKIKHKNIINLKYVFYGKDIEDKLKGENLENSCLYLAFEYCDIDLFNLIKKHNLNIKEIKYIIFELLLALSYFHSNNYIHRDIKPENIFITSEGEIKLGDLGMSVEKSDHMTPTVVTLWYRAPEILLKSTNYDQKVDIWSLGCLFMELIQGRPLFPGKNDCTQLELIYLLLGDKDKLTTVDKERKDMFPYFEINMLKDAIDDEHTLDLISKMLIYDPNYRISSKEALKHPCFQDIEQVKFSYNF
# [7] = target: Protein kinase 7 (PK7), Plasmodium falciparum 3D7 (PF3D7_0213400) (UniProt Q7YTF7); assay: inhibition of Plasmodium PK7 catalytic activity – biochemical, TCAMS antimalarial set, Kinase-Glo luminescence (AID 1159587); conditions: recombinant PfPK7, Kinase-Glo ATP depletion luminescence
# Chain of Protein kinase 7 (PK7), Plasmodium falciparum 3D7 (PF3D7_0213400) (Q7YTF7 1-343): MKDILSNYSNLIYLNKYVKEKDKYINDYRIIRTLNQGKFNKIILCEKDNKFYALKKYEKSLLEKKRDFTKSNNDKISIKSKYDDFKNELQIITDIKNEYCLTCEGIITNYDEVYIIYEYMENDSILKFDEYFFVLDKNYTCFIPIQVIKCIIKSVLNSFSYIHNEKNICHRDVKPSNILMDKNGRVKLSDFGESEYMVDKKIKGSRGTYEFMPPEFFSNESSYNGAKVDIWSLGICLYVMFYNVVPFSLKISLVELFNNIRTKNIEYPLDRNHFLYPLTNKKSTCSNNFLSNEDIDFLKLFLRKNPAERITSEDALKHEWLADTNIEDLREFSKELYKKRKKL
# [8] = target: Calcium-dependent protein kinase 4 (Plasmodium falciparum (isolate 3D7)) (UniProt Q8IBS5); assay: PfCDPK4 kinase inhibitors, biochemical, TCAMS library (AID 1159588; cut-off not given, nearly all actives have IC50 up to about 0.91 µM); conditions: recombinant PfCDPK4, Kinase-Glo ATP depletion luminescence
# Chain of Calcium-dependent protein kinase 4 (Plasmodium falciparum (isolate 3D7)) (Q8IBS5 whole entry, looked up): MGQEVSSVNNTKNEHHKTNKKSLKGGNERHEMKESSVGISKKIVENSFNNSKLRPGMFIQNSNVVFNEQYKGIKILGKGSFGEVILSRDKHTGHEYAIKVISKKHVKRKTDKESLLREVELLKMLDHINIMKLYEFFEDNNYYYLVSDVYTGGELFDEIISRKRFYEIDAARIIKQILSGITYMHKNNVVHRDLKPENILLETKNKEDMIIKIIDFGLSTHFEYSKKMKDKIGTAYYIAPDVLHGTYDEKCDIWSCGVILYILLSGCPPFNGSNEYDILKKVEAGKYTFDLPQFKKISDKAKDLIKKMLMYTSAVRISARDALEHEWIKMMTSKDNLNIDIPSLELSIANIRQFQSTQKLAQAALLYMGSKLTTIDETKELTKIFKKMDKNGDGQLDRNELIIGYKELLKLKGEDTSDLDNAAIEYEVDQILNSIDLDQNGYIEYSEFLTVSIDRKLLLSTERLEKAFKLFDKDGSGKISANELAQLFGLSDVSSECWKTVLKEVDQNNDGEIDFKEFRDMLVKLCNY
Structure (SMILES),growth inhibition [1],inhibition [2],inhibition [3] [%],growth inhibition [4],outcome [5],outcome [6],outcome [7],outcome [8]
CCN(CC)CCN(Cc1ccc(-c2ccc(C(F)(F)F)cc2)cc1)C(=O)c1c[nH]c2ccc(Br)cc12,74% (active),80% (active),-4,90% (active),inactive,inactive,inactive,inactive
Clc1ccc(-c2csc3ncnc(Cl)c23)cc1,95% (active),-3%,-6,94% (active),inactive,inactive,inactive,inactive
COc1ccc2ncc(F)c(CCN3C[C@H](CNCc4ccc5c(n4)NC(=O)CS5)[C@H](O)C3)c2c1,34%,-3%,-3,92% (active),inactive,inactive,inactive,inactive
CNC(=O)c1cnc(Nc2ccc(OCC(O)CN(C)C)cc2)nc1Nc1cccc(OC)c1 (stereo not given),97% (active),31%,1,103% (active),inactive,inactive,inactive,inactive
O=C1COc2ccc(S(=O)(=O)N3CCC[C@@H]3CCN3CCC(c4c[nH]c5cnccc45)CC3)cc2N1,6%,-8%,1,101% (active),inactive,inactive,inactive,inactive
O=[N+]([O-])c1cccc(CNC2CCN(Cc3ccc(C(F)(F)F)cc3)CC2)c1,28%,0%,1,99% (active),inactive,inactive,inactive,inactive
O=C(c1cc(-c2ccco2)[nH]n1)N1CCN(S(=O)(=O)c2ccc(Cl)cc2)CC1,95% (active),-5%,2,96% (active),inactive,inactive,inactive,inactive
Cc1cccn2c(=O)c3cc(C(=O)NC(C)c4ccccc4)c(=N)n(CCN4CCOCC4)c3nc12 (stereo not given),5%,6%,4,101% (active),inactive,inactive,inactive,inactive
Cc1cc(N2CC=CCC2)nc(/N=C(\N)Nc2ccc(Cl)cc2)n1,78% (active),-2%,-8,100% (active),inactive,inactive,inactive,inactive
COc1cc(OC)c2c(c1Cl)O[C@]1(C2=O)C(=O)C(Cc2ccccc2)(Cc2ccccc2)C(=O)C[C@H]1C,45%,-12%,-3,90% (active),inactive,inactive,inactive,inactive
NC(=O)CNC(=O)CCCN=C(N)N,-2%,20%,5,101% (active),inactive,inactive,inactive,inactive
CCN(CC)CCCN(C(=O)Nc1ccc(C#N)cc1)c1nc(-c2ccc(F)cc2)cs1,68% (active),36%,0,99% (active),inactive,inactive,inactive,inactive
Cc1[nH]c(C)c(-c2ccc(OCc3ccccc3C(F)(F)F)nc2)c(=O)c1Br,97% (active),35%,-6,98% (active),inactive,inactive,inactive,inactive
Cc1cc(NCCC(=O)Nc2ccccc2)nc(NCCOc2ccccc2)n1,9%,5%,0,100% (active),inactive,inactive,inactive,inactive
CN(C)CCCOc1ccc(CN2CC[C@H](NC(=O)c3ccc(Cl)c(Cl)c3)C2)cc1Br,34%,11%,-2,101% (active),inactive,inactive,inactive,inactive
Cc1ccc(C(=O)Nc2ccc(Nc3ccnc4cc(-c5ccncc5)ccc34)cc2O)cc1,100% (active),14%,1,97% (active),inactive,inactive,inactive,inactive
COc1cc2ccccc2c(OC)c1CNCCCCCCNCc1c(OC)cc2ccccc2c1OC,91% (active),100% (active),0,93% (active),inactive,inactive,inactive,inactive
O=C(/C=C/c1ccc(Cl)c(Cl)c1)NCCCCCCN1CCCN(C(=O)Nc2cccc(Cl)c2)CC1,2%,26%,0,94% (active),inactive,inactive,inactive,inactive
CCc1ccc(S(=O)(=O)Nc2ccc(CCN(C)C3CCN(C)CC3)cc2)cc1,9%,25%,-4,86% (active),inactive,inactive,inactive,inactive
CC[C@H](C)CNC(=O)c1ccc(-c2cccc(CN3CCC(N4CCCC4)CC3)c2)nc1,7%,-1%,-7,91% (active),inactive,inactive,inactive,inactive

Structure (SMILES),growth inhibition [1],inhibition [2],inhibition [3] [%],growth inhibition [4],outcome [5],outcome [6],outcome [7],outcome [8]
CSc1nc2nc(C)c(Cc3cccc(F)c3)c(C)n2n1,45%,3%,0,87% (active),inactive,inactive,inactive,inactive
O=C(Nc1cncc(NC(=O)c2ccc(Cl)c(Cl)c2)c1)c1ccc(Cl)c(Cl)c1,70% (active),12%,0,101% (active),inactive,inactive,inactive,inactive
CN(C)[C@@H]1C(=O)C(C(N)=O)=C(O)[C@@]2(O)C(=O)C3=C(O)c4c(O)ccc(C#Cc5ccccn5)c4C[C@H]3C[C@@H]12,75% (active),17%,-6,92% (active),inactive,inactive,inactive,inactive
Cc1cccc(-n2c(=O)c3c4c(sc3n3c(SCCC(C)C)nnc23)CCCC4)c1,8%,-2%,-4,90% (active),inactive,inactive,inactive,inactive
CC(C)CNC(=O)c1cncc(-c2ccc(CNC3Cc4ccccc4C3)cc2)c1,37%,5%,0,99% (active),inactive,inactive,inactive,inactive
Cc1cc(N[C@@H](CC(C)C)C(=O)NCCc2ccccc2)nc(NCCc2cccs2)n1,16%,0%,-3,89% (active),inactive,inactive,inactive,inactive
COc1ccc(OCCn2cc(C(=O)c3ccco3)c3ccccc32)cc1,61% (active),17%,-1,98% (active),inactive,inactive,inactive,inactive
CC(=O)Nc1ccc(OCCCN(Cc2ccccc2OC(F)(F)F)c2ccc(C(F)(F)F)c(C#N)c2)c(Cl)c1,80% (active),5%,0,91% (active),inactive,inactive,inactive,inactive
COc1ccc(CCN2CCC(NCc3cccc(N(C)C)c3)CC2)cc1,7%,18%,2,98% (active),inactive,inactive,inactive,inactive
Cc1cccc(C)c1CNc1nc(N2CCOCC2)cc2c(C)c(C)[nH]c12,64% (active),51% (active),-4,92% (active),inactive,inactive,inactive,inactive
CC(=O)Nc1ccc(C(=O)Nc2ccc(-c3cccc(-c4nc5ccc(F)cc5[nH]4)c3)cc2)cn1,84% (active),13%,-2,100% (active),inactive,inactive,inactive,inactive
Fc1ccc2nc(-c3ccc(-c4ccc(CN5CCC(CCN6CCCCC6)CC5)cc4)cc3)[nH]c2c1,100% (active),98% (active),-9,100% (active),inactive,inactive,inactive,inactive
COc1ccccc1CN1CCC(CNC(=O)c2cc(-c3ccc(N(C)C)cc3)cs2)C1 (stereo not given),16%,17%,-5,82% (active),inactive,inactive,inactive,inactive
CCCCc1ccc(C(=O)NC2CCN(C[C@H](O)c3ccnc4ccc(OC)cc34)CC2)cc1,22%,24%,-1,91% (active),inactive,inactive,inactive,inactive
CCS(=O)(=O)N1CCN(c2nc(-c3ccccc3)nc(COC)c2Cc2ccccc2F)CC1,34%,-2%,0,82% (active),inactive,inactive,inactive,inactive
COc1ccc(NC(=O)C=Cc2ccc(Oc3ccccc3Cl)c([N+](=O)[O-])c2)cc1OCCN(C(C)C)C(C)C,97% (active),31%,2,99% (active),inactive,inactive,inactive,inactive
COc1ccc(-c2cnc3ccc(NCc4ccc(S(N)(=O)=O)cc4)nn23)cc1,99% (active),19%,-2,96% (active),inactive,inactive,inactive,inactive
CCC(C)NC(=O)Nc1cccc(-c2cccc(-c3nc4c(C)cccc4[nH]3)c2)c1 (stereo not given),27%,3%,5,101% (active),inactive,inactive,inactive,inactive
COc1ccc(-c2nc3c4cc(I)ccc4c4ccccc4c3[nH]2)cc1,16%,4%,-3,96% (active),inactive,inactive,inactive,inactive
Cc1ccc(NC(=O)c2ccc(Cl)c(Cl)c2)cc1-c1ccc(C(=O)Nc2ccncc2)cc1,79% (active),39%,-3,99% (active),inactive,inactive,inactive,inactive
